Assay results from PubChem BioAssay.
Where “and” joins values, the source holds several entries; their conditions need not be identical. Equal values may be shown once. Calls of active or inactive are those of the source.

Tests used:
[1] = tested on: PRMT1 (protein arginine N-methyltransferase 1); assay: PRMT1 binders on small-molecule microarrays, primary screen, biochemical, small-molecule microarray, 635 nm fluorescence (AID 1088); details: small-molecule microarray binding, higher = more signal;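 note: binding of Prmt1 protein to compounds spotted on small-molecule microarray slides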
[2] = yeast growth modulation, basal conditions, primary screen, YJM789 clinical isolate, OD600, 24 h (AID 1089);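 note: growth of clinical yeast isolate S. cerevisiae YJM 789 seeded 1000 cells per well; test concentration not given here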; details: S. cerevisiae YJM789 growth, higher = more signal, called active from +8 up or from −8 down
[3] = fission yeast growth modulation, primary screen, strain 972, OD600, 24 h, no modulator (AID 1090);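 note: basal condition with compound alone and no growth modifier present; test concentration not given here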; details: S. pombe 972 growth, higher = more signal, called active from +8 up or from −8 down
[4] = S. cerevisiae growth modulation with rapamycin, primary screen, strain BY4716, OD600, 96 h (AID 1091); details: higher = more signal, called active from +8 up or from −8 down; note: test concentration not given here
[5] = molecular target: Torsin-1A-interacting protein 2 (Homo sapiens) (UniProt Q8NFQ8); assay: LULL1 binders on small-molecule microarray, primary screen, cell lysate, human LULL1 lysate, 635/667 nm fluorescence (AID 1092); details: hLULL1 lysate binding, 635 nm fluorescence, higher = more signal;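 note: probe is lysate of COS7 cells overexpressing human LULL1; score merges per-feature 667 nm fluorescence with signal-to-noise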
[6] = E. coli growth modulation, two-sided OD650, primary screen, E. coli filamentation project, strain DRC41, 24 h (AID 1093); details: OD650, 24 h, higher = more signal, called active from +8 up or from −8 down;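 note: MC1000 strain lacking acrAB efflux and sulA so SOS filamentation is blocked; test concentration not given here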
[7] = small-molecule microarray binders of probe aLefty2, primary screen, biochemical, biotinylated probe, 635/667 nm fluorescence (AID 1094); details: higher = more signal;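 note: score merges spot fluorescence near 667 nm with spot signal-to-noise ratio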
[8] = tested on: Noggin (protein binding on small-molecule microarray); assay: Noggin binders on small-molecule microarray, primary screen, biochemical, 635/667 nm fluorescence (AID 1095); details: 635 nm fluorescence, higher = more signal;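 note: score merges 667 nm feature fluorescence with signal to noise over triplicate slides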
[9] = molecular target: Neurogenic locus notch homolog protein 3 (Homo sapiens) (UniProt Q9UM47); assay: NOTCH3 binders on small-molecule microarray, primary screen, biochemical, 635/667 nm fluorescence (AID 1096); details: NOTCH3 binding, 635 nm fluorescence, higher = more signal
[10] = small-molecule microarray binders of probe aEGFR, primary screen, biochemical, biotinylated probe, 635/667 nm fluorescence (AID 1097); details: higher = more signal;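 note: probe is a biotinylated anti-EGFR antibody binding compounds printed on slides; score combines fluorescence near 667 nm and signal to noise of each spot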

Chain of Torsin-1A-interacting protein 2 (Homo sapiens) (Q8NFQ8 whole entry, looked up): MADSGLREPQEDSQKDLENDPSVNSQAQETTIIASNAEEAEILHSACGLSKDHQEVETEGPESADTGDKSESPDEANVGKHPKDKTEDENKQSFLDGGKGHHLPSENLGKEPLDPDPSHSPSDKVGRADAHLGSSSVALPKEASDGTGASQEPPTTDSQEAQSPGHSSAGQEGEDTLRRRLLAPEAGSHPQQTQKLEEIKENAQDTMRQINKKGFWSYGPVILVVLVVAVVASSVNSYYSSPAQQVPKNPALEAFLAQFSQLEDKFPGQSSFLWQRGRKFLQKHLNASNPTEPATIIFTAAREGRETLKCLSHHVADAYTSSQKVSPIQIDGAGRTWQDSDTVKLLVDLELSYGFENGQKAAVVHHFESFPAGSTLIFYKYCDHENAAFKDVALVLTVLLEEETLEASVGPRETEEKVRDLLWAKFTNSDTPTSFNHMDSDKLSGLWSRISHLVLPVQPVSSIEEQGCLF
Chain of Neurogenic locus notch homolog protein 3 (Homo sapiens) (Q9UM47 whole entry, looked up): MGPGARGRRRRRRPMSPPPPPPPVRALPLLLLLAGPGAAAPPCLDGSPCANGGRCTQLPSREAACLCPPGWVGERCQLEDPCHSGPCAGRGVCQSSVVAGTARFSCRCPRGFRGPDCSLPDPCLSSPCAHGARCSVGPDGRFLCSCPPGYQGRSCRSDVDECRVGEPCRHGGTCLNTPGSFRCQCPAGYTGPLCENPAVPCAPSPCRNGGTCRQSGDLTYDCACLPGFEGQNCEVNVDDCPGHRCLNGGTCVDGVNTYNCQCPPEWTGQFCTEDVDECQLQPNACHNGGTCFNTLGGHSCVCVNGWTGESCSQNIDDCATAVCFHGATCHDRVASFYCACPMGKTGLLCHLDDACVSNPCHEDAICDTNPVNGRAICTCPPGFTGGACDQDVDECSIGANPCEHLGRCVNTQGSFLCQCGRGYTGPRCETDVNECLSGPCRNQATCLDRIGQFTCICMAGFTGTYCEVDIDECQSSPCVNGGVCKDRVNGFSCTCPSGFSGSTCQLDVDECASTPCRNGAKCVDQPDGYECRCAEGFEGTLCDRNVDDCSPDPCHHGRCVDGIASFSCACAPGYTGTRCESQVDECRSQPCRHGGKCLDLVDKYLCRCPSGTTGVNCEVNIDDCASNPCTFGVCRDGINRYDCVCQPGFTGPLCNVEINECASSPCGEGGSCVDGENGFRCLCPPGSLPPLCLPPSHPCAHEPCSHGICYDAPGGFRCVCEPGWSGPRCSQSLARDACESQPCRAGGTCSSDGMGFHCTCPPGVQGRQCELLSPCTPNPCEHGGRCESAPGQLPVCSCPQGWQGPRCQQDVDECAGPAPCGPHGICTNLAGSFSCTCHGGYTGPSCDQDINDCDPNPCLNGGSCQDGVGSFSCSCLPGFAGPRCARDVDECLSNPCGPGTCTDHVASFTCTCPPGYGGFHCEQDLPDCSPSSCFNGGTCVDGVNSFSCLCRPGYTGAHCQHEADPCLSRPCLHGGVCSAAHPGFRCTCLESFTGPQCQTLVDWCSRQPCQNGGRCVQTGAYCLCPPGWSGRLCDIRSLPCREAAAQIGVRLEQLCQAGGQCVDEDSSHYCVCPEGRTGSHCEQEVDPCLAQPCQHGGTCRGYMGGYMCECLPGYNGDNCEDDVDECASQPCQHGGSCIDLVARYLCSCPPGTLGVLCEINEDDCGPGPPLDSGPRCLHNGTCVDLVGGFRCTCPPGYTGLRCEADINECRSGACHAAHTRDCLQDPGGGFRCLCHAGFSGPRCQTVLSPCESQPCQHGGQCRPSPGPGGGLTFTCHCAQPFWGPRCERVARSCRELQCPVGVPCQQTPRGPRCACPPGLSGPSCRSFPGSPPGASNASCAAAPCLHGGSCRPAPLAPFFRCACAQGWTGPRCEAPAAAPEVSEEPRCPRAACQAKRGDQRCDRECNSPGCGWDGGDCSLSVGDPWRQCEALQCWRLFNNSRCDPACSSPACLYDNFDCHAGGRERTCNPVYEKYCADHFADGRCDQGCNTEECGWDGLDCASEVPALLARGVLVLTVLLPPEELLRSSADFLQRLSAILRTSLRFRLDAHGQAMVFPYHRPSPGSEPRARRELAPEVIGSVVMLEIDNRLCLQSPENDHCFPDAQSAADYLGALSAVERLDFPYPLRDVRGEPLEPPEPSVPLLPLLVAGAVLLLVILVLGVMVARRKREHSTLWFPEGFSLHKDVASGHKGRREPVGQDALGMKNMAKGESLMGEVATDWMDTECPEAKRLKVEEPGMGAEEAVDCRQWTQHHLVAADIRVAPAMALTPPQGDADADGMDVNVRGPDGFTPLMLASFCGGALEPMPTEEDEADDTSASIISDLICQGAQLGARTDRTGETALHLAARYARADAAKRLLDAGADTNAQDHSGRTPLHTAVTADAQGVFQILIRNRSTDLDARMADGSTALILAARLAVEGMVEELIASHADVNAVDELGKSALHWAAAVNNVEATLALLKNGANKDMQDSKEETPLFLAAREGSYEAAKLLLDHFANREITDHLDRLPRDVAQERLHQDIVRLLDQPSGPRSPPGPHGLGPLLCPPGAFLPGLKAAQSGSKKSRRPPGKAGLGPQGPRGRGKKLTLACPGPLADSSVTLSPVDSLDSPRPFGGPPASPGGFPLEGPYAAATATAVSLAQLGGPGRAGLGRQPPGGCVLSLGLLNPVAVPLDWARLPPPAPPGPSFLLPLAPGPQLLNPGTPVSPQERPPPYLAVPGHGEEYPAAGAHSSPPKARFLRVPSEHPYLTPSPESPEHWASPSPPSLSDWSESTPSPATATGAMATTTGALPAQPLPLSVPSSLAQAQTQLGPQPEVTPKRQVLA

SMILES	composite z-score [1]	z-score [2]	z-score [3]	z-score [4]	composite z-score [5]	z-score [6]	composite z-score [7]	composite z-score [8]	composite z-score [9]	composite z-score [10]
CC(CO)N1C(=O)[C@@H]2C3C(=O)OCCC=C[C@H]3OC23C=CCN(C(C)(C)C)C(=O)[C@@H]13 (stereo not given in full)	-0.577 and 0.254	0.581 (inactive) and -1.45 (inactive)	0.605 (inactive) and -0.779 (inactive)	0.819 (inactive) and -0.544 (inactive)	-0.326 and 2.17	-0.586 (inactive) and -0.513 (inactive)	-0.176 and 0.0028	-0.808 and 0.16	-0.431 and 0.289	-0.295 and -0.117
O=C1[C@H]2[C@H]3[C@H](O)[C@H](O)CC(=NOCc4ccccc4)[C@H]3CC[C@H]2C(=O)N1Cc1ccccc1	-1	-2.04 (inactive)	-2.07 (inactive)	-1.04 (inactive)	-0.336	0.582 (inactive)	-0.234	0.439	0.273	-0.126
C=C[C@@H](C)[C@H](O)c1ccc(O)c2ccccc12	0.849 and -0.813	-0.647 (inactive) and -0.84 (inactive)	-7.96 (inactive) and -7.6 (inactive)	3.63 (inactive) and 2.2 (inactive)	1.26 and 0.149	1.32 (inactive) and 0.1 (inactive)	-0.254 and -0.233	0.753 and -0.896	-0.0801 and -1.72	-0.244 and -0.399
C=CCN(CCCC)C(=O)C(c1cccs1)N(C(=O)/C=C\C(=O)O)c1ccc(CCO)cc1 (stereo not given)	-1.13 and -0.631	-0.924 (inactive) and 0.0434 (inactive)	-0.13 (inactive) and -0.354 (inactive)	0.161 (inactive) and 0.541 (inactive)	0.413 and 0.484	0.0144 (inactive) and -0.312 (inactive)	0.0113 and -0.145	-2.58 and -3.71	-1.26 and -0.946	-0.315 and -0.346
CC(C)OC(=O)C=C1C[C@@H](c2cccc(C(F)(F)F)c2)O[C@@H](c2cccc(C(F)(F)F)c2)O1	0.97 and 1.25	0.104 (inactive) and -0.425 (inactive)	0.63 (inactive) and 0.404 (inactive)	0.938 (inactive) and 1.23 (inactive)	2.98 and 2.18	-0.889 (inactive) and -1.05 (inactive)	-0.143 and -0.177	-0.696 and -1.07	-0.534 and -0.875	-0.254 and -0.243
CO[C@@H]1COC(=O)CC=C[C@H](C)[C@@H](NS(=O)(=O)c2ccc(C)cc2)COC(=O)CC=C[C@@H]1C	1.16 and 1.54	0.403 (inactive) and -0.552 (inactive)	-0.733 (inactive) and -0.194 (inactive)	0.62 (inactive) and -1.52 (inactive)	0.633 and -0.853	0.56 (inactive) and 0.132 (inactive)	-0.0785 and -0.186	1.27 and 1.31	0.634 and 0.525	-0.115 and 0.0097
C[C@@]1([C@@H](NC(=O)Cc2ccccc2)c2ccc(-c3ccccc3)cc2)C[C@H]1C1CCCCC1	0.314 and 0.316 and 0.125	0.375 (inactive) and 0.029 (inactive) and 0.56 (inactive)	-6 (inactive) and -0.107 (inactive) and 1.45 (inactive)	-0.167 (inactive) and 0.998 (inactive) and 2.36 (inactive)	-0.331 and 2.71 and 2.97	-1.16 (inactive) and -0.413 (inactive) and -1.74 (inactive)	0.586 and 1.19 and -0.294	-0.0626 and -0.481 and -0.08	0.444 and 0.213 and 0.544	0.0843 and 0.812 and -0.116
CC(C)=NOC[C@@H](O)COCc1ccco1	-0.697	0.848 (inactive)	0.174 (inactive)	0.746 (inactive)	-0.151	0.358 (inactive)	-0.122	0.301	-1.45	-0.147
CC[C@@H]1C(Sc2ccccc2)C(C(=O)O)[C@H](c2ccc(C)cc2)N1S(=O)(=O)c1ccc(C)cc1 (stereo not given in full)	1.25 and 1.49	-0.768 (inactive) and -2.59 (inactive)	0.796 (inactive) and -0.975 (inactive)	-0.451 (inactive) and -0.576 (inactive)	2.66 and 3.19	-0.889 (inactive) and -0.743 (inactive)	0.149 and -0.0615	-0.0727 and -0.216	1.11 and 1.07	-0.0025 and -0.114
C[C@@H]1CC[C@H]2C(=O)O[C@H](CN=[N+]=[N-])CN2[C@H]1c1ccc(Br)cc1	0.692 and 0.323	-0.471 (inactive) and 0.113 (inactive)	-16.7 (active) and -14.3 (active)	-2.15 (inactive) and -0.441 (inactive)	0.359 and -0.0523	-0.548 (inactive) and 0.433 (inactive)	-0.245 and -0.0174	0.366 and 0.115	-0.105 and -1.06	0.0172 and -0.252
C=CCN(Cc1ccccc1)C(=O)C1N(CCCCCCO)C(=O)C2C(C(=O)O)C3C=CC21O3 (stereo not given)	-0.487 and -1.4	0.101 (inactive) and -1.39 (inactive)	0.624 (inactive) and -0.642 (inactive)	-0.889 (inactive) and -1.51 (inactive)	1.83 and 1.79	-0.142 (inactive) and 1.19 (inactive)	-0.0265 and 0.0515	-1.9 and -1.38	-1.59 and -0.439	-0.322 and -0.246
